High-throughput results: PubChem BioAssay, Center for Chemical Genomics, University of Michigan
Dicer inh: inhibitors of human Dicer processing of pre-microRNA. z-score at 25 µM. Q9UPY3. 47,000 compounds, 6% hits. cat-ELCCA pre-miR-21 Dicer processing, chemiluminescence; stronger effect = higher value; in the data active = z-score above about 3, passing the limit was not always enough;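 note: plate controls were vehicle for no effect and no enzyme for full effect; higher signal means more uncleaved substrate so more Dicer inhibition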
* marks the source's active call; other numbers are inactive results. The full list was thinned out, with hits kept by preference.

SMILES	Dicer inh
CCOC(=O)c1oc2ccc(OC)cc2c1CSc1ccccn1	4*
COc1ccc(-c2nnc3c4ccccc4c(C)nn23)cc1S(=O)(=O)N(C)CCO	2.1
CN1CCc2c(sc3c2C(=O)NC(c2cc(Br)ccc2O)N3)C1 (configuration not stated)	0.71
COC(=O)COc1ccc2c(=O)c(Oc3ccccc3Cl)c(C(F)(F)F)oc2c1	-1.1
Cc1ccc(NC(=O)/C=N/O)cc1Cl	-0.67
Cc1ccc(OCCSc2nc3ccccc3n2CCO)cc1	-0.89
Cc1c(Cl)cccc1Nc1n[nH]c(=S)s1	0.45
CC1=C(C(=O)Nc2ccc(Br)cn2)C(c2ccc(C)cc2)C2=C(CC(C)(C)CC2=O)N1 (configuration not stated)	-0.43
O=c1[nH]nc2c(-c3ccccc3)c(-c3ccccc3)c(-c3ccccc3)nn12	-4.2
Cc1ccc(NS(=O)(=O)c2ccc(Cl)cc2)c(N)c1	2.8
COc1ccc(C2c3c(oc4ccccc4c3=O)C(=O)N2c2nncs2)cc1 (configuration not stated)	-0.65
O=C(O)CC(=O)NC(=O)NCc1ccccc1	-0.22
Fc1ccccc1Nc1nc(-c2ccccn2)cs1	1.7
CC1(C)CC(=O)c2sc(NC(=O)CSc3nc(-c4ccccc4)c(C#N)c(=O)[nH]3)nc2C1	4.1*
O=C(CSC(=S)N1CCOCC1)c1ccc(Cl)cc1	-1.3
COc1cccc2c1OC(CC(C)C)N1N=C(c3ccccc3O)CC21 (configuration not stated)	8.3*
CCOC(=O)c1nn(-c2ccccc2)c(=O)c2c(N)c(C#N)c(-c3ccccc3)cc12	-1.2
CCOC(=O)c1c(C)noc1-c1csc(Nc2c(C)cc(C)cc2C)n1	0.39
O=C(Nc1cccc(NC(=O)N2CCOCC2)c1F)N1CCOCC1	-1.1
Cc1c(Cl)cccc1N1C(=O)C2C(c3ccccc3)OC3(C(=O)c4ccccc4C3=O)C2C1=O (configuration not stated)	0.46
Cc1cccc(OCC(O)Cn2cnc3ccccc32)c1 (configuration not stated)	3.7*
O=C1Nc2ccccc2/C1=C/c1c(Sc2ccc(Cl)cc2)nc2sccn12	5.7*
Cc1ccccc1C(Nc1ccccn1)c1ccc2cccnc2c1O (configuration not stated)	5.7*
O=C(COc1ccccc1)NC1C(=O)N2C(C(=O)O)=C(Cl)CSC12 (configuration not stated)	-0.43
COc1ccc(C2C3=C(CCCC3=O)N=C3c4ccccc4C(=O)C32)cc1 (configuration not stated)	8.7*
SMILES	Dicer inh
O=C1c2ccccc2C(=O)C1(Nc1ccc(Cl)c(Cl)c1)c1ccccc1	-0.91
Nc1cccc(-c2nc3ccc(N)cc3[nH]2)c1	-1.6
Cc1c(S(=O)(=O)c2ccc(Cl)cc2)csc1C(=O)Nc1ccc(N2CCOCC2)c(Cl)c1	-1.9
O=c1[nH]c(CN2CCCCC2)nc2c1oc1ccccc12	-0.24
CCOC(=O)NC(=S)NNC(=O)c1cccnc1	0.44
COc1ccc(C2Nc3ccc4ncccc4c3C3=C2C(=O)CC(C)(C)C3)cc1 (configuration not stated)	1.7
Clc1ccc(N2C=Nc3cc(Cl)c(Cl)cc3C2)cc1Cl	3.1*
O=C(CC1(O)C(=O)N(Cc2ccccc2)c2ccc(Br)cc21)c1ccc2c(c1)OCO2 (configuration not stated)	2.8
CCCS(=O)(=O)c1c(S(=O)(=O)CCC)c2c(C)cccn2c1C(=O)OC	0.26
Cc1ccsc1/C=C/c1noc(-c2ccccc2O)n1	3.3*
Fc1cccc(NC(=S)NC(c2ccccc2)c2ccccc2)c1	4.9*
COc1cc(C2SCc3cc(C)c(C)cc3CS2)ccc1O	1.1
O=C(NCc1nnc2c(Cl)cc(C(F)(F)F)cn12)c1ccccc1	-1.2
CC(=O)O[C@H]1[C@H](OC(C)=O)[C@H](OC(C)=O)CO[C@@H]1c1nc2ccccc2s1	-0.38
CSc1ccccc1NC(=O)C1CC(c2cccc(Br)c2)=NO1 (configuration not stated)	-0.87
COc1ccc(C2NC(=O)c3c(sc4c3CCN(C)C4)N2)cc1 (configuration not stated)	-1.2
Cc1nnsc1-c1nc(-c2ccc(Cl)s2)cs1	0.99
COc1ccc(-c2nc3sc4c(c3c(=O)[nH]2)CCCC4)cc1	-1.1
COC(=O)c1ccc(C(=O)OC)c(NC(=O)Nc2ccc(F)cc2)c1	0.73
Clc1ccc(Nc2nc(-c3ccncc3)nc3ccccc23)cc1	4*
Cc1ccccc1OCc1nc(C#N)c(NCCCn2ccnc2)o1	-0.23
C=CCOc1ccc(C2c3c(oc4ccccc4c3=O)C(=O)N2c2nnc(C)s2)cc1 (configuration not stated)	0.05
COc1ccccc1C1CCN(c2ncnc3scc(-c4ccccc4)c23)CC1	-1.6
COc1ccccc1-c1nc(-c2ccc(-c3ccccc3)nc2OC)no1	0.65
Cc1ccc(-c2noc(-c3ccco3)n2)cc1	0.03
SMILES	Dicer inh
Cn1c(=O)c2cc3ccccc3nc2c2c(=O)n(-c3ccccc3)c(=O)n(-c3ccccc3)c21	-5
CC1(C)CC(=O)C2=C(C1)N=C1c3ccccc3C(=O)C1C2c1cccc(F)c1 (configuration not stated)	-0.56
CC1(C)Cc2c(sc3ncn4nc(-c5ccncc5)nc4c23)CO1	3.1*
COc1ccc(C2C3=C(CC(C)(C)CC3=O)Nc3cc4c(cc32)OCO4)cc1 (configuration not stated)	6.2*
COc1cccc(C2c3c(oc4ccccc4c3=O)C(=O)N2c2ccccn2)c1 (configuration not stated)	1.9
COc1cc(C2C(C#N)=C(N)Oc3n[nH]c(C)c32)ccc1OCc1ccccc1Cl (configuration not stated)	-9
COCCCN1C(=O)C(=O)/C(=C(\O)c2ccc(C)cc2)C12C(=O)N(C)c1ccccc12 (configuration not stated)	-1.7
N#Cc1n[nH]nc1-c1ccc(OC(=O)c2ccc(Cl)cc2)cc1	0.2
CCCN1C(=O)C2(/C(=C(/O)c3ccc(Cl)cc3)C(=O)C(=O)N2CCCN(C)C)c2ccccc21 (configuration not stated)	-2.9
Cc1ccc(S(=O)(=O)NNC(=O)c2[nH]c3ccc([N+](=O)[O-])cc3c2-c2ccccc2)cc1	6.7*
COc1ccc(C2CC(=O)C3=C(C2)Nc2ccccc2NC3c2cccc(O)c2)cc1OC (configuration not stated)	3.5*
CNC(=O)C(CC(C)C)NC(=O)OC(C)(C)C (configuration not stated)	-0.45
CC1=C(C(=O)OCC2CCCO2)C(c2ccc(-c3ccccc3)cc2)C2=C(CC(C)(C)CC2=O)N1 (configuration not stated)	2.5
COc1ccc(CN2CCN(C3CC4CCC3C4)CC2)c(OC)c1 (configuration not stated)	0.29
COC(=O)C1=C(C)N=C2SCCC(=O)N2C1c1ccc(C(C)(C)C)cc1 (configuration not stated)	0.32
Cc1ccc(-c2nnc3c4ccccc4c(C)nn23)cc1S(=O)(=O)N1CCN(c2ccccc2)CC1	2.5
CCOc1ccc2[nH]c(C3C(=O)c4ccccc4C3=O)cc(=O)c2c1	-0.57
CCN1C(=O)C2(/C(=C(/O)c3ccc(OC)cc3)C(=O)C(=O)N2CCN(C)C)c2ccccc21 (configuration not stated)	4.3*
Cc1ccc2nc(SCc3nc(-c4ccccc4C)no3)[nH]c2c1	3*
COc1ccc(-c2noc(CSc3nc4ccccc4[nH]3)n2)cc1OC	3.2*
COC(=O)C1CCC(C)(C(=O)O)C1(C)C (configuration not stated)	0.99
CCc1ccc(C2C(C#N)=C(C)NC3=C2C(=O)CCC3)cc1 (configuration not stated)	0.32
CS(=O)(=O)/C(C#N)=C/Nc1ncccn1	-2.5
